In assay [1] the target is Cytochrome P450 3A7 (Homo sapiens) (UniProt P24462). Put plainly: Cytochrome P450 family 3 subfamily A member 7 (CYP3A7) small molecule antagonists: luciferase biochemical qHTS assay (AID 1963596). Further: nearly all actives have a fitted effect of over 40% in size. Further: potency means the concentration at half of the fitted maximal effect. The method in brief:
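Compounds were screened in qHTS format for interference with CYP3A7 turnover of a proluciferin substrate. Reactions ran 1 h at room temperature after NADPH regeneration solution was added, then luciferin product was detected by luminescence.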

The nature of assay [2]: Viability qHTS for spleen associated tyrosine kinase inhibitor (SYKi) naive MV4-11 cells (AID 1963823). Further: nearly all actives have a fitted effect of over 40% in size. Further: potency means the concentration at half of the fitted maximal effect. A digest of the protocol:
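CellTiter-Glo luminescence, 10 min room-temperature incubation, gave viability. Cells: naive MV4-11 (500/well), treated 72 hr at 37 C, 5% CO2.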
Background: In qHTS, concentration-response curves come from the screen itself.

Assay [3] in a line: Cellular viability qHTS for adrenocortical cancer (ACC) cell line SW-13 (AID 1963989).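 Further: cells grown in serum-free medium with ITS supplement; nearly all actives have a fitted effect of over 65% in size.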 The conditions noted are these: SW-13 ACC cells viability, CellTiter-Glo, 48 h; activity (max response): stronger effect = lower value. The method in brief:
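Viability was read as CellTiter-Glo luminescence after 48 h compound treatment (up to 46 uM final) of SW-13 cells grown serum-free; titration curves were fit with a four-parameter logistic model to give IC50 and efficacy.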

Assay [4] in a line: Cellular viability qHTS for adrenocortical cancer (ACC) cell line NCI-H295R (AID 1963990). Further: nearly all actives have a fitted effect of over 60% in size. The method in brief:
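CellTiter-Glo ATP luminescence, read 48 h after compound addition, measured viability of NCI-H295R adrenocortical cells grown serum-free with ITS. Final concentrations spanned up to 46 uM. Data normalized to DMSO and doxorubicin, fitted for IC50 and maximal response.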

A short description of assay [5]: Viability qHTS for spleen associated tyrosine kinase inhibitor (SYKi) drug resistant MV4-11 cells (AID 1963824). Further: nearly all actives have a fitted effect of over 35% in size. Further: potency means the concentration at half of the fitted maximal effect. A digest of the protocol:
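SYK-inhibitor-resistant MV4-11 AML cells were seeded at 500 per well onto compound and cultured 72 hours (37 °C, 5% CO2). CellTiter-Glo was then added, and after 10 min at room temperature, luminescence gave viability.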

Values joined by “and” are separate entries in the source; they are usually repeats but may differ in a detail not shown here. Equal entries are not always repeated. Results filed as inconclusive are left out. Where a call stands in place of a potency, no number is given. Values without a mark were called inactive. Active and inactive are the calls of the source. The call rests on the fitted dose curve; in most records, active means well fitted curve in the direction sought with a large enough effect; inconclusive means small, poorly fitted or top-dose-only effect, or another doubt; inactive means no such curve, though single readings can be large; an effect the other way counts as inactive or inconclusive.

Sequence of Cytochrome P450 3A7 (Homo sapiens) (P24462 whole entry, looked up): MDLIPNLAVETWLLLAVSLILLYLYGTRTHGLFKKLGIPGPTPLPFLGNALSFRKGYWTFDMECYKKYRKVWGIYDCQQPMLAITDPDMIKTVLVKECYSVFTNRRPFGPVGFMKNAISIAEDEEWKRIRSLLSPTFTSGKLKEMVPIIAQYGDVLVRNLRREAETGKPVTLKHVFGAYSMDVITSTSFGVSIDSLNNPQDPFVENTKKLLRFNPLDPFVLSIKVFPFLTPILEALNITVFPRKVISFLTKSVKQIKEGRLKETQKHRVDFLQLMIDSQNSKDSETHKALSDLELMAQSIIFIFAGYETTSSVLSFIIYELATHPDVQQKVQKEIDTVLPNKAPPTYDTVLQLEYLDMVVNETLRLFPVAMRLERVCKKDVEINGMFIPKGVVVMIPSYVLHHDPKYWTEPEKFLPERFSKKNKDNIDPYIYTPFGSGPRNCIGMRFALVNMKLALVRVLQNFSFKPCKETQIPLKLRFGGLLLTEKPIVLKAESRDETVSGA

Take `COC(=O)C(CC1CCCC1)c1ccc(S(C)(=O)=O)cc1` (stereo not drawn): the Potency result in assay [1] and in assay [2] was “inactive” throughout. Consider `CN(CCCOc1ccc(Cc2ccccc2)cc1)CCC(=O)O`, for which the Potency result in assay [1] and in assay [2] was “inactive” each time.

Turning to `O=C1OC2(c3ccccc31)c1cc(Br)c(O)c(Br)c1Oc1c2cc(Br)c(O)c1Br`, the Potency in assay [1] is 19.5 µM (active). Besides, in assay [2], the Potency entry was “inactive”.

Take `N#Cc1cccc(-c2nc(-c3cccnc3)no2)c1`: the Potency entry in assay [1] and in assay [2] was “inactive” in each case. In the case of `Cc1nnc(-c2ccc(-c3ccc(C(=O)Nc4ccc(O)c(N5CCN(C)CC5)c4)cc3)c(C)c2)o1`, the Potency result in assay [1] and in assay [2] was “inactive” each time. As to `COc1cccc(OC)c1-c1nc(C(=O)N[C@@H](CC(C)C)C(=O)O)cn1-c1ccnc2cc(Cl)ccc12`, the Potency result in assay [1] and in assay [2] was “inactive” in each case. For `COc1cc(F)c(C(C)C)cc1-c1ccc(C(F)(F)F)cc1CN1C(=O)OC(c2cc(C(F)(F)F)cc(C(F)(F)F)c2)C1C` (stereo not drawn), the Potency result in assay [1] was “inactive”. As for `CC1(C)CCC(C)(C)c2cc(C#Cc3ccc(C(=O)O)cc3)ccc21`, the Potency result in assay [1] and in assay [2] was “inactive” in each case.

With `CCCCCCOC(=O)/N=C(\N)c1ccc(NCc2nc3cc(C(=O)N(CCC(=O)OCC)c4ccccn4)ccc3n2C)cc1`, the Potency entry in assay [1] was “inactive”. For the same compound, the Potency in assay [2] was 1.3 µM (active). Regarding `Cc1nc(NC(=O)N2CCCC2C(N)=O)sc1-c1csc(C(C)(C)C)n1` (stereo not drawn), the Potency entry in assay [1] was “inactive”. Regarding `CN1CCC(Nc2nc(Nc3ccc(Oc4ccccc4)cc3)c3c(=O)[nH]cc(Br)c3n2)CC1`, the Potency in assay [1] was 6.74 µM (active). For the same compound, in assay [2], the Potency result was “inactive”. The matching figures for `O=C(O)C[C@@H](NC(=O)c1cc(-c2ccc(-c3ccncc3)cc2)cs1)c1ccccc1`: “inactive” and “inactive”. The matching figures for `Cc1cccc(C#Cc2cc(F)cc(C#N)c2)n1`: “inactive” and “inactive”.

As to `CCOc1ccc(NC(=O)Cn2cc(C(=O)c3cccs3)c3ccccc32)cc1`, in assay [1], the Potency result is “inactive”. In the case of `Cc1cc(CC(=O)O)n(C)c1C(=O)c1ccc(Cl)cc1`, the Potency entry in assay [1] and in assay [2] was “inactive” in each case. For the compound `O=C(O)Cc1ccc2oc(-c3ccc(NC(=O)/C=C/c4ccc(Br)cc4)c(F)c3)nc2c1`, the Potency result in assay [1] and in assay [2] was “inactive” each time. For the compound `O=C(Nc1nnc(-c2ccc3c(c2)OCCO3)o1)C1CCCCC1`, the Potency result in assay [1] and in assay [2] was “inactive” throughout.

For the compound `Nc1nc(N)c2nc(CNc3ccc(C(=O)N[C@@H](CCC(=O)O)C(=O)O)cc3)cnc2n1`, the Potency entry in assay [1] was “inactive”.

As to `CC(C)[C@@H]1C(=O)N(S(C)(=O)=O)[C@@H]2CCN(C(=O)/C=C/CN3CCCCC3)[C@H]21`, the Potency result in assay [1] and in assay [2] was “inactive” throughout. As for `CN1CC2CN(c3ccc4oc5ccccc5c(=O)c4c3)CC2C1` (stereo not drawn), in assay [1], the Potency result was “inactive”. With `CCOc1cc(C(C)(C)C)ccc1C1=NC(C)(c2ccc(Cl)cc2)C(C)(c2ccc(Cl)cc2)N1C(=O)N1CCN(CCCS(C)(=O)=O)CC1` (stereo not drawn), the Potency in assay [1] is 2.82 µM (active); in assay [2] it was 10.3 µM (active). The like results for `C[C@@H]1C[C@H](C)CN(CCC(=O)Nc2ccc(Br)cc2)C1` were, in that order, “inactive” and “inactive”. On to `NC(=O)c1cccc2cn(-c3ccc(C4CCCNC4)cc3)nc12` (stereo not drawn), for which the Potency entry in assay [1] is “inactive”. Still for that read-out and setting: under `CC(=O)NC[C@H]1CN(c2ccc(N3CCSCC3)c(F)c2)C(=O)O1` stands “inactive”; under `CCOc1ccc(C(NC(=O)c2cc(OC)c(OC)c(OC)c2)c2cc(Cl)c3cccnc3c2O)cc1` (stereo not drawn), “inactive”; under `CC(C)c1ccc(-n2ncc3c(=O)n(CC(=O)Nc4cc(F)ccc4Cl)cnc32)cc1`, “inactive”. Consider `CCN(CC)CCCC(C)Nc1ccnc2cc(Cl)ccc12` (stereo not drawn), for which the activity (max response) in assay [3] was 0.695% and -16.4%. The Potency result in assay [4] was “inactive”.

Turning to `COc1ccc(C2(CNC(=O)c3ccc(NC(=O)c4ccco4)cc3)CCOCC2)cc1`, the Potency entry in assay [1], in assay [2] and in assay [5] was “inactive” each time. Turning to `c1cc(-c2cc(C3CCNCC3)[nH]n2)ccn1`, the Potency entry in assay [1], in assay [2] and in assay [5] was “inactive” each time. In the case of `CN(c1ccc(NC(=O)Nc2ccccc2)cc1)S(=O)(=O)c1cnn(-c2ccc(F)cc2)c1`, in assay [1], the Potency entry was “inactive”. For the same compound, the Potency in assay [2] was 16.4 µM (active); in assay [5], 23.1 µM (active). Regarding `O=C(COc1ccc(Cl)cc1)NC1CCC(NC(=O)COc2ccc(Cl)cc2)CC1` (stereo not drawn), the Potency result in assay [1], in assay [2] and in assay [5] was “inactive” in each case. Consider `Nc1nc(O)c(C2=C3C(=Nc4ccccc43)C(=O)NCC2)[nH]1`, for which the Potency result in assay [1] was “inactive”. Besides, the results for the Potency in assay [2] and in assay [5] were 0.461 µM (active) and 1.16 µM (active), respectively. In the case of `O=C(NCC1CCN(Cc2cccc(Cl)c2)CC1)[C@@H]1CCCN(c2ncnc3c2nc2n3CCCC2)C1`, the Potency entry in assay [1] was “inactive”. In addition, the Potency in assay [2] is 2.31 µM (active); in assay [5], 10.3 µM (active).

The record behind these values is PubChem BioAssay (NCATS).
